High-throughput results: PubChem, The Scripps Research Institute Molecular Screening Center
EBNA-1 inh: blocks EBNA-1 binding to DNA; EBNA-1 DNA binding, fluorescence polarization; inhibition, % at 14.8 µM; hit rate 0.34% among 300,000; AID 1950; in the data active means inhibition above about 28%
ZTA counter: counter-screen for EBNA-1 inhibitors: inhibitors of Epstein-Barr virus ZTA | ZTA-DNA binding, fluorescence polarization | inhibition, % at 11 µM | hit rate 0.15% among 320,000; in the data active means inhibition above about 33%
MsrA act: bovine methionine sulfoxide reductase A activation | hit rate 0.3% among 360,000 | activation, % at 10.6 µM | purified bovine MsrA, absorbance read-out; in the data active means activation above about 7.5%;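 further: 0% = vehicle and 100% = reference activator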
MsrA inhibitor: inhibits bovine methionine sulfoxide reductase A; inhibition, % at 15.5 µM; purified bovine MsrA, absorbance read-out; AID 651718; hit rate 0.75% among 360,000; in the data active means inhibition above about 4.5%;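 further: 0% = vehicle wells with enzyme and 100% = reference inhibitor wells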
PP1 counter: counter-screen for PP5 inhibitors: inhibitors of human PP1-alpha | purified PP1alpha, OMFP fluorescence | inhibition, % at 6.7 µM | hit rate 0.9% among 320,000;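 active means inhibition above the mean inhibition of all tested compounds plus 3 SD, computed separately for each screening campaign, cut at about 15% in these data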
Target sequence (P62136 whole entry, looked up): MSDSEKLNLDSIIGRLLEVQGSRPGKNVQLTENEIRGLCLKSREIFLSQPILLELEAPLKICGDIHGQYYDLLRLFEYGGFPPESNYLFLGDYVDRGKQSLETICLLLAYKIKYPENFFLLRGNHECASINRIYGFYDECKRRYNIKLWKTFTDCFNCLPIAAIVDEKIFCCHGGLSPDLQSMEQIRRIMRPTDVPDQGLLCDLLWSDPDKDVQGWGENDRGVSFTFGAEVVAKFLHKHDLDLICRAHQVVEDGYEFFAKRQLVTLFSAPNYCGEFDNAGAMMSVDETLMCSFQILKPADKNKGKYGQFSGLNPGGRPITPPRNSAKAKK
PP5 primary: PP5 (human) phosphatase inhibition | P53041 | inhibition, % at 6.7 µM | purified PP5c, OMFP substrate fluorescence | AID 1987 | hit rate 0.18% among 320,000;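 active means inhibition above the campaign's mean inhibition across all tested compounds plus 3 SD, cut at about 9.5% in these data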;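 further: 0% = DMSO only and 100% = 100 µM cantharidin control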
Active calls of the source: *; · = not tested or not shown; + = active, no number. A selection: hits, their analogues and other compounds. The true share with any hit is near 2.3%.

SMILES	EBNA-1 inh	ZTA counter	MsrA act	MsrA inhibitor	PP1 counter	PP5 primary
O=C(O)CCSc1ccccn1	-17	12	-9	0	-2	2
CC1Cc2cc(/C=C3/SC(N4CCC(C(N)=O)CC4)=NC3=O)ccc2O1 (stereo unspecified)	-2	-5	-3	4.6*	-3	-1
C#CCOCCOCCOCCNc1nc(N2CCN(C(=O)CCCCCCCCCCNC(=O)[C@H](CCCCN)n3cc(C[C@@H](C)CC)nn3)CC2)nc(N2CCN(C(=O)CCCCCCCCCCNC(=O)[C@H](CCCCN)n3cc(C[C@@H](C)CC)nn3)CC2)n1	7	91*	4	·	55*	2
O=C(O)CN1C(=O)/C(=C\c2cc(Br)ccc2OCc2ccc(Cl)cc2)SC1=S	·	·	-1	0	·	·
COc1cccc(CNC(=O)CCCCCn2c(=S)[nH]c3ccc(N4CCOCC4)cc3c2=O)c1	12	-1	·	-2	-2	2
O=C(O)CCCC(=O)N1CCN(C(c2ccccc2)c2ccccc2)CC1	-7	-6	-5	-1	-1	2
CN(C)c1ccc(N=Cc2cccn2C)cc1	+	+	0	-1	6	3
CCOC(=O)C1=C(C(=O)OCC)C2N(Cc3ccc(C#N)cc3)c3ccccc3[C@@]23C[C@@H](C(=O)OC)N(S(=O)(=O)c2c(C)noc2C)C3=N1 (stereo partly specified)	·	·	·	0	·	·
Cc1c(C)c2c(OCC(=O)NCC(=O)NCC(=O)O)cc3c(c2oc1=O)CCC(C)(C)O3	-7	-14	-4	4.5*	1	2
CCCCNC(=S)N/N=C/c1ccc(C#N)cc1	-8	-5	-2	4.7*	2	2
Cc1ccc(C)c(N2CC(C(=O)Nc3cc(C)on3)CC2=O)c1 (stereo unspecified)	2	4	-12	-1	2	-1
O=C(COC(=O)c1ccc(CSc2ccc(Cl)cc2)cc1)Nc1ccccc1	29*	3	-11	1	3	3
COCCN1C=C2C(=O)C(C)(OC(=O)CCC(=O)OC)C(=O)C(Br)=C2C=C1c1ccc(OC)cc1 (stereo unspecified)	4	-2	-1	·	7	9
N#Cc1cc(-c2ccccc2)oc1NC(=O)c1ccco1	2	-3	-3	4.6*	3	0
NC1(C(=O)O)CSSC1	·	·	0	0	·	·
COc1ccc(C2=NN(C(=O)CCC(=O)O)C(c3ccc([N+](=O)[O-])cc3)C2)cc1 (stereo unspecified)	·	·	-5	-1	·	·
O=C1NC(=Nc2cccc(O)c2)S/C1=C\c1cccc([N+](=O)[O-])c1	15	17	-4	4	17*	1
CCCNC(=O)c1ccc2c(=O)c(O)c(-c3ccc(C)cc3)[nH]c2c1	7	6	-1	1	1	-2
Oc1cccc2ccc(/C=C/c3ccccc3Br)nc12	-14	-1	-2	2	16*	3
COc1ccc(/C=C2\SC(=S)N(CC(=O)NC3C=CS(=O)(=O)C3)C2=O)cc1 (stereo unspecified)	-7	-1	0	1	16*	0
Nc1ncnc(Oc2ccccc2F)c1[N+](=O)[O-]	-11	2	-2	2	-4	-2
CCN(CC)CC(C)CNC(=O)C1(O)c2ccccc2NC(=O)N1c1ccc(Cl)c(Cl)c1 (stereo unspecified)	4	-4	-2	-1	15*	2
CC1=C(c2ccc(C)cc2)[N+](=O)C(C)(C)N1[O-]	-1	-2	-2	1	-2	2
COc1ccc(Cc2nnc(Nc3ccc(Cl)cc3)[nH]c2=O)cc1	8	17	0	0	18*	1
Cc1cc(-c2csc(NC(=O)c3ccc(C#N)cc3)n2)c(C)n1Cc1ccco1	-4	-9	-11	1	17*	0
SMILES	EBNA-1 inh	ZTA counter	MsrA act	MsrA inhibitor	PP1 counter	PP5 primary
CC(CN(C)Cc1ccccc1)OC(=O)c1ccccc1F (stereo unspecified)	6	-3	-1	0	0	1
O=C(/C=C/c1ccco1)Nc1ccc2c(c1)OCCO2	11	-12	-5	4.6*	2	1
CCCOc1ccc(/C=N/NC(=S)Nc2ccccc2[N+](=O)[O-])c(O)c1	7	-2	·	0	15*	0
C#CCOCCOCCOCCNc1nc(N2CCN(C(=O)CCCCCCCCCCNC(=O)[C@H](CO)n3cc(CCCSC)nn3)CC2)nc(N2CCN(C(=O)CCCCCCCCCCNC(=O)[C@H](CCCCN)n3cc(C[C@@H](C)CC)nn3)CC2)n1	0	11	·	·	51*	5
CCOc1ccc(S(=O)(=O)N(CC)CC(=O)N2CCOCC2)cc1C	-4	8	0	1	0	2
O=C(NNC(=O)c1cccs1)c1ccc(Br)cc1	-6	-7	0	-1	0	4
